Here are results for 6 compounds from PubChem BioAssay.

The nature of experiment [1]: blockers of polyQ-driven CASP3 activation – cell-based (AID 1583). Conditions: polyglutamine-induced caspase-3 activation, cell assay; stronger effect = higher value;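 tested at 10 µM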.
Experiment [2] is described as follows: yeast 75Q aggregation reduction – 75Q-TubU reporter (AID 1593). Conditions: Yeast 75Q polyglutamine aggregation reporter.
Experiment [3] is described as follows: restoration of touch response, mutant HTT neurons – whole organism, C. elegans mechanosensory neurons, N-terminal huntingtin (AID 1599). The following applies: C. elegans polyQ-huntingtin mechanosensory neurons, stronger effect = higher value.
Experiment [4] can be described thus: blockers of cytochrome c efflux from mitochondria – biochemical, purified mitochondria (AID 1603).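 Further: mouse liver mitochondria challenged with calcium chloride; signal normalized to the plate average as 100%.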 The following applies: stronger effect = lower value.
Experiment [5] is described as follows: polyglutamine aggregate formation blockers (AID 1604). The following applies: polyglutamine-induced protein aggregation inhibition assay; stronger effect = higher value; tested at 2.5 µM.
Experiment [6] is described as follows: glutamate transport activators, MN-1 cells, MN-1 cell line (AID 1612).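 Further: tested at 1 µM final; 0% = mean of DMSO vehicle wells on each plate; positive means more glutamate uptake than control and negative means less.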 Conditions: MN-1 motor neuron cells, stronger effect = higher value.
Experiment [7] is described as follows: 75Q-TubH aggregate inhibition, S. cerevisiae, yeast (AID 1616). Conditions: S. cerevisiae 75Q-TubH polyglutamine aggregation suppression; stronger effect = higher value.
A short description of experiment [8]: compounds altering circadian rhythm period length – cell-based, LOPAC library, luminescence reporter (AID 2774; call rule not given here;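 further: values are relative to mean of DMSO wells on each plate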). Conditions: circadian reporter cells, at 7 µM, actives lie on both sides.
Experiment [9] in a line: P. berghei load reduction in hepatocytes – cell-based, HepG2, luciferase luminescence, HepG2 viability, primary screen (AID 624349; in the data active means parasite load remaining mostly below about 12%, no sharp cut-off; inactive means mostly above about 10%;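 further: 100% = mean of DMSO negative control wells on the same plate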). Conditions: P. berghei liver stage in HepG2, luciferase luminescence, concentration not given here; parasite load remaining: stronger effect = lower value; viability: measured here: HepG2 viability without parasites.
Experiment [10] deals with Hepatitis C virus NS3 helicase. The experiment in a line: blockers of NS3h binding to ssDNA – biochemical, fluorescence polarization, LOPAC1280 library, primary screen (AID 687035; in the data active means inhibition above about 37%). The following applies: Purified HCV NS3 helicase, Cy5-dT15 ssDNA binding fluorescence polarization; stronger effect = higher value; concentration not given here. For orientation: Fluorescence polarisation rises when a labelled molecule tumbles more slowly, as on binding a larger partner.

Experiment [11] is described as follows: compounds altering Cy5-DNA-NS3h complex signal – biochemical, LOPAC1280, artefact control for HCV NS3 helicase inhibitor project (AID 687037; call rule not given here). The following applies: Cy5-DNA-NS3h complex fluorescence interference counterscreen.
Experiment [12] can be described thus: EMT-state selective cytotoxicity in co-culture – imaging, PC-3E GFP, TEM4-18 mCherry, primary screen (AID 1345086).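 On all read-outs here: cells exposed to compound for 72 h before imaging.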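 On red/green cell ratio (normalised): normalised mesenchymal count divided by normalised epithelial count so high means epithelial killing.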 Conditions: PC-3E GFP / TEM4-18 mCherry co-culture, imaging cell counts, at 1 µM; for red/green cell ratio (normalised): actives lie on both sides, counts scaled to control wells, 1 = unselective.
In experiment [13] the test system is Aerobactin synthetase IucA (Klebsiella pneumoniae). The experiment in a line: inhibition of K. pneumoniae IucA enzyme – biochemical, Tocris library, absorbance (AID 1345561; call rule not given here;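 further: 100% = enzyme without compound and 0% = no enzyme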). Conditions: purified IucA enzyme assay, absorbance (OD) read-out; stronger effect = lower value;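 tested at 8 µM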.
Experiment [14] is described as follows: viability loss in pontine glioma line – cell-based, SU-DIPG-XVII, MIPE5.0, CellTiter-Glo, qHTS, dose response (AID 1347060; cut-off not given, nearly all actives have AC50 up to about 26 µM;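 further: cells exposed to compound for 48 hours before viability readout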). Conditions: CellTiter-Glo ATP luminescence.
The nature of experiment [15]: viability loss in pontine glioma line – cell-based, SU-DIPG-XIII, MIPE4.0, CellTiter-Glo, qHTS, dose response (AID 1347061; cut-off not given, nearly all actives have AC50 up to about 37 µM;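 further: cells exposed to compound for 48 hours before readout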). The following applies: CellTiter-Glo ATP luminescence.
The nature of experiment [16]: viability loss in pontine glioma line – cell-based, JHH-DIPG-1, MIPE4.0, CellTiter-Glo, qHTS, dose response (AID 1347062; cut-off not given, nearly all actives have AC50 up to about 27 µM). The following applies: JHH-DIPG-1 viability, CellTiter-Glo ATP luminescence. On the technique in general: In ATP-based viability assays light output follows the ATP content of the culture.
Experiment [17] in a line: viability loss in pontine glioma line – cell-based, SU-DIPG-IV, MIPE4.0, CellTiter-Glo, qHTS, dose response (AID 1347063; cut-off not given, nearly all actives have AC50 up to about 30 µM;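 further: compound exposure lasted 48 hours before the viability readout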). Conditions: CellTiter-Glo ATP luminescence.
Experiment [18] in a line: viability loss in pontine glioma line – cell-based, SU-DIPG-XIII, MIPE5.0, CellTiter-Glo, qHTS, dose response (AID 1347064; cut-off not given, nearly all actives have AC50 up to about 23 µM). The following applies: CellTiter-Glo ATP luminescence.
Experiment [19] is described as follows: viability loss in pontine glioma line – cell-based, SU-DIPG-XXV, MIPE5.0, CellTiter-Glo, qHTS, dose response (AID 1347065; cut-off not given, nearly all actives have AC50 up to about 26 µM;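 further: cells exposed to compound for 48 hours before ATP readout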). The following applies: CellTiter-Glo ATP luminescence.
Experiment [20] can be described thus: growth inhibition of DIPG cells – cell-based, MIPE4.0 library, CellTiter-Glo luminescence, qHTS (AID 1347066; cut-off not given, nearly all actives have AC50 up to about 30 µM;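 further: cells exposed to compound for 48 hours before readout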). The following applies: SU-DIPG-VI viability, CellTiter-Glo ATP luminescence.
A short description of experiment [21]: viability loss with induced miR-34 in A549 – imaging, A549 dox-inducible miR-34, nuclei and caspase counts, primary screen (AID 1347080;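 active means compounds whose cell count with miR-34 switched on is under 0.7 times the count with it off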). The following applies: A549 miR-34 inducible, Hoechst nuclei count, 48 h.
Experiment [22] can be described thus: compounds altering HSF1 focus formation in cells – imaging, Selleck Cancer Library (AID 1347162; in the data active means plate-normalised HSF1 focus index below about 0.46). Conditions: human cells, HSF1 nuclear foci imaging, at 10 µM; SSMD: measured here: HSF1 foci SSMD mean; cell count: measured here: cell number; plate-normalised HSF1 focus index: stronger effect = lower value.
A short description of experiment [23]: galactose survival enhancers in mitochondrial complex I cybrids – cell-based, galactose medium, ATP luminescence, primary screen (AID 1645843;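 active means z-score of at least 1.8 in each of two replicates, scored against plate mean and spread of sample wells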;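 further: positive z means more ATP and so rescue of galactose-driven cybrid death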). The following applies: complex I mutant cybrid cells, 72 h, stronger effect = higher value.
Setting [24] is: measured here: epithelial PC-3E GFP cell survival.
Setting [25] is: measured here: mesenchymal TEM4-18 mCherry cell survival.
The mark [26] stands for this setting: stronger effect = lower value, cell number ratio, induced over uninduced.
The mark [27] stands for this setting: measured here: relative caspase fold change +Dox/-Dox.
The mark [28] stands for this setting: measured here: total cells with miR-34 induction, stronger effect = lower value.
The mark [29] stands for this setting: measured here: total cells without miR-34 induction.

Structures are written as SMILES. “And” between values parts separate entries of the source, which are not always exact repeats. Equal values may be shown once. Inconclusive results are not listed. For some assays here: Potency and affinity values are given separately. The source made the active and inactive calls.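 How the source made its calls, unless noted: active means compounds killing one labelled cell type while sparing the other, by normalised counts and ratio limits, not self-fluorescent; inactive means the rest.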

As to `CC(=O)O[C@H]1C(=O)[C@@]2(C)C([C@H](OC(=O)c3ccccc3)[C@]3(O)C[C@H](OC(=O)[C@H](O)[C@@H](NC(=O)c4ccccc4)c4ccccc4)C(C)=C1C3(C)C)[C@]1(OC(C)=O)CO[C@@H]1C[C@@H]2O` (stereo not given in full), the inhibition is 28.3% in experiment [1] and -1% (inactive) in [10]. The same compound came in with a score in experiment [2] of 1.98. In experiment [3], this compound returned a rescue above control of 5.24. Moreover, the cytochrome c release ratio in experiment [4] was determined as 1.41. The inhibition of aggregation in [5] is 69%. Also, in [6], the glutamate uptake change is -2.18%. This compound gave an aggregation suppression score in [7] of 1.25. Further, the period change in experiment [8] was 0.575 h (inactive). Moreover, the parasite load remaining in experiment [9] is 178% (inactive) and 65.8% (inactive). In experiment [9], the viability was 87.4% and 98%. The fluorescence ratio (interference) in experiment [11] is 0.9 (inactive). Further, the red/green cell ratio (normalised) in experiment [12] is 0.49 (inactive). Moreover, the normalised cell number in [12] (setting [24]) was determined as 0.23; in [12] (setting [25]) it was 0.11. In addition, the remaining activity in experiment [13] was 121% (inactive). The AC50 in [14] is 5.9 nM (active); in experiment [19], 7.42 nM (active). Also, the compound was classed as inactive in [15], in experiment [16], in [17], in experiment [18] and in experiment [20]. The fold change in [21] (setting [26]) is 1.16 (inactive) and 1.14 (inactive); in experiment [21] (setting [27]) it was 0.394 and 2.19. For the same compound, the cell count in [21] (setting [28]) is 2700 and 2090; in experiment [21] (setting [29]), 2330 and 1830; in experiment [22], 6910. In [22], the SSMD was determined as 5.16. The plate-normalised HSF1 focus index in experiment [22] was 1.32 (inactive). Moreover, the z-score in [23] was 0.865 (inactive).
With `C=CCSC[C@@H](N)C(=O)O`, in experiment [12], the red/green cell ratio (normalised) was 0.86 (inactive). Moreover, the results for the normalised cell number in experiment [12] (setting [24]) and in [12] (setting [25]) were 1.23 and 1.06, respectively.
In the same order, the values of `CC1(C)C(=O)C=C[C@@]2(C)C1C=C[C@]1(C)C2CC[C@@]2(C)[C@H](c3ccoc3)OC(=O)[C@H]3O[C@]321` (stereo not given in full) are 1.3 (inactive), 0.56 and 0.73.
Regarding `O=C(O)c1cn(C2CC2)c2cc(N3CCN(c4ccc(Cl)cc4Cl)CC3)c(F)cc2c1=O`, the red/green cell ratio (normalised) in experiment [12] is 0.98 (inactive). Moreover, the normalised cell number turned out to be 1 in experiment [12] (setting [24]) and 0.98 in experiment [12] (setting [25]).
For `NC(=O)c1cc(F)c(F)cc1NC1CC1` the same measures were 1.15 (inactive), 1.02 and 1.16.
In the case of `NC(N)=NCCCC(N)C(=O)O` (stereo not given), in experiment [12], the red/green cell ratio (normalised) was 0.83 (inactive). Moreover, the results for the normalised cell number in [12] (setting [24]) and in experiment [12] (setting [25]) were 1.05 and 0.87, respectively. The fold change was 0.874 (inactive) in experiment [21] (setting [26]) and 0.933 in experiment [21] (setting [27]). Also, the cell count in [21] (setting [28]) is 8700; in experiment [21] (setting [29]), 9960.

Usually inhibition stands for the change of the read-out against control, counted positive when it falls. For orientation: viability means the share of living cells, or the viability signal relative to a control. Usually remaining activity stands for the signal under treatment as a percentage of the control signal. One may read the AC50 as the midpoint of the concentration-response curve, whichever way the signal moves.
